Results taken from the supplement of paper PMC12645437, “Orthogonal IMiD-Degron Pairs Induce Selective Protein Degradation in Cells” (ACS Chemical Biology, 2025).
In all, about 8,300 sequences were measured (“log2 fold change of degron read counts, EGFP-low vs EGFP+ sorted cells (limma voom), compound-induced degradation”: median about -1.1, highest 2% from about 3.2 on). The list comes from a sample in which the highest values are over-represented; it also holds similar and randomly drawn sequences.

T1: CRBN, Q96SW2
T1 chain: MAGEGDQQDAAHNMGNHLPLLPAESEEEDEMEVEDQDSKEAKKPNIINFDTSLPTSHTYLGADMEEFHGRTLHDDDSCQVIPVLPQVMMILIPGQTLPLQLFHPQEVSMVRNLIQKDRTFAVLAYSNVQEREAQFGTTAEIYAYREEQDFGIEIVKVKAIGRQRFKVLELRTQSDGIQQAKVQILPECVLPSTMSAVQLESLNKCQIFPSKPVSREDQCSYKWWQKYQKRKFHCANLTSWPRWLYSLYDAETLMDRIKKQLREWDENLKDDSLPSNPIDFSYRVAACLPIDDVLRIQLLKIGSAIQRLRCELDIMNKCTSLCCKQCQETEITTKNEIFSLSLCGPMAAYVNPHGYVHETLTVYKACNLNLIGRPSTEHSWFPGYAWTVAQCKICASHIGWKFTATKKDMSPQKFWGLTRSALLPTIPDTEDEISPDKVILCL


Target: T1, CRBN, Q96SW2
Test: log2 fold change of degron read counts, EGFP-low vs EGFP+ sorted cells (limma voom), compound-induced degradation; higher = more compound-induced degradation of the degron-EGFP fusion; degrons are variants of IKZF1/3 zinc finger 2; compound dose not given here
Conditions: Jurkat, 18 h
Procedure: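 Pooled library of 8380 IKZF3 ZF2 degron mutants (positions 146-167 varied within the IKZF3 130-189 degron; only the varied core is printed, flanks not printed) fused to EGFP with IRES-mCherry, lentivirally expressed in Jurkat cells. mCherry+ cells were treated with one IMiD compound for 18 h (dose not stated) and FACS-sorted into EGFP-low and EGFP+ populations. Degron sequences were counted by NGS, and log2FC (EGFP-low vs EGFP+) was estimated by limma voom over 3 biological replicates.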

[1] = compound: compound 19 (5-tert-butyl-thalidomide)
[2] = compound: compound 22 (5-morpholino-thalidomide)
[3] = compound: compound 33 (diphenyl IMiD analogue)
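Also: pooled lentiviral library of zinc finger degron-EGFP fusions in mCherry-positive Jurkat cells, FACS-sorted after compound exposure, with degron abundance counted by next-generation sequencing.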

Sequence	log2 fold change of degron read counts [1]	log2 fold change of degron read counts [2]	log2 fold change of degron read counts [3]	log2 fold change of degron read counts (compound: thalidomide)
FGCDQCGARFTQKGNLLRHIKL [46F_47G_49D_50Q_52G_53A_54R_55F_67L_, Q9UKT9]	-1.28	-2.53	-2.52	-1.78
FKCEICGRWFTQKGNLLRHIKL [46F_47K_49E_50I_52G_53R_54W_55F_67L_, Q9UKT9]	-2.8	-3.25	-3.01	-2.58
FWCNQCGRHFTQKGNLLRHIKL [46F_47W_49N_50Q_52G_53R_54H_55F_67L_, Q9UKT9]	-1.56	-1.46	-1.56	-1.55
FACPQCGAVFTQKGNLLRHIKL [46F_47A_49P_50Q_52G_53A_54V_55F_67L_, Q9UKT9]	0.29	-1.36	-0.148	-1.43
FVCPICGHGFTQKGNLLRHIKL [46F_47V_49P_50I_52G_53H_54G_55F_67L_, Q9UKT9]	-2.33	-2.2	-1.88	-0.905
FLCEQCGAEFTQKGNLLRHIKL [46F_47L_49E_50Q_52G_53A_54E_55F_67L_, Q9UKT9]	-2.34	-3.65	-2.09	-1.63
FQCPQCGAYFTQKGNLLRHIKL [46F_47Q_49P_50Q_52G_53A_54Y_55F_67L_, Q9UKT9]	-1.88	-1.45	-0.995	1.25
LCCPICGFVCTQKGNLLRHIKL [46L_47C_49P_50I_52G_53F_54V_55C_67L_, Q9UKT9]	1.01	1.57	2.59	2.1
LGCPICGFVCTQKGNLLRHIKL [46L_47G_49P_50I_52G_53F_54V_55C_67L_, Q9UKT9]	3.04	1.82	1.33	0.747
LTCPICGFVCTQKGNLLRHIKL [46L_47T_49P_50I_52G_53F_54V_55C_67L_, Q9UKT9]	0.397	1.59	2.08	2.24
LQCPICGFVCTQKGNLLRHIKL [46L_47Q_49P_50I_52G_53F_54V_55C_67L_, Q9UKT9]	0.325	2.16	1.88	3.76
LMCPICGFVCTQKGNLLRHIKL [46L_47M_49P_50I_52G_53F_54V_55C_67L_, Q9UKT9]	-0.234	0.389	2.08	1.67
LYCPICGFVCTQKGNLLRHIKL [46L_47Y_49P_50I_52G_53F_54V_55C_67L_, Q9UKT9]	3.29	3.49	2.29	1.2
FICNICGADFTQKGNLLRHIKL [46F_47I_49N_50I_52G_53A_54D_55F_67L_, Q9UKT9]	-2.47	-1.85	-1.03	-0.92
FTCDVCGAIFTQKGNLLRHIKL [46F_47T_49D_50V_52G_53A_54I_55F_67L_, Q9UKT9]	-2.2	-1.5	-0.885	-0.951
FACEICGRYFTQKGNLLRHIKL [46F_47A_49E_50I_52G_53R_54Y_55F_67L_, Q9UKT9]	1.02	-1.33	-1.87	-1.22
FSCPICGAMFTQKGNLLRHIKL [46F_47S_49P_50I_52G_53A_54M_55F_67L_, Q9UKT9]	1.66	1.01	1.5	0.771
FSCPICGADFTQKGNLLRHIKL [46F_47S_49P_50I_52G_53A_54D_55F_67L_, Q9UKT9]	1.3	0.182	1.52	0.227
FVCPICGADFTQKGNLLRHIKL [46F_47V_49P_50I_52G_53A_54D_55F_67L_, Q9UKT9]	-1.19	1.3	1.21	1.95
FQCPICGAMFTQKGNLLRHIKL [46F_47Q_49P_50I_52G_53A_54M_55F_67L_, Q9UKT9]	-0.249	2.56	2.51	3.62
FGCPICGAMFTQKGNLLRHIKL [46F_47G_49P_50I_52G_53A_54M_55F_67L_, Q9UKT9]	3.33	2.19	1.89	0.606
FQCPICGADFTQKGNLLRHIKL [46F_47Q_49P_50I_52G_53A_54D_55F_67L_, Q9UKT9]	0.457	1.55	2.48	3.81
FHCPICGAMFTQKGNLLRHIKL [46F_47H_49P_50I_52G_53A_54M_55F_67L_, Q9UKT9]	1.97	1.9	1.34	0.306
FVCPICGAMFTQKGNLLRHIKL [46F_47V_49P_50I_52G_53A_54M_55F_67L_, Q9UKT9]	-0.498	1.33	1.86	1.85
FYCPICGAMFTQKGNLLRHIKL [46F_47Y_49P_50I_52G_53A_54M_55F_67L_, Q9UKT9]	2.65	2.73	2.02	0.0372
FGCNICGACFTQKGNLLRHIKL [46F_47G_49N_50I_52G_53A_54C_55F_67L_, Q9UKT9]	1.07	2.09	1.61	0.355
FDCNVCGAMFTQKGNLLRHIKL [46F_47D_49N_50V_52G_53A_54M_55F_67L_, Q9UKT9]	-2.41	-2.06	-1.24	-0.963
FECPQCGAKFTQKGNLLRHIKL [46F_47E_49P_50Q_52G_53A_54K_55F_67L_, Q9UKT9]	-1.95	-2.7	-2.13	0.127
